Among the data in PubChem BioAssay (EPA / NIEHS) are outcome values, retold here.

The structures appear in SMILES notation. Activity calls are given as the source filed them. Rule for the calls: active = hit-call score of the fitted dose curve at least 0.9, where 1 is the maximum; inconclusive = response in the unintended direction; inactive = score below 0.9.

Estrogen receptor beta (Homo sapiens), sequence (Q92731 whole entry, looked up, the tested form may be a part): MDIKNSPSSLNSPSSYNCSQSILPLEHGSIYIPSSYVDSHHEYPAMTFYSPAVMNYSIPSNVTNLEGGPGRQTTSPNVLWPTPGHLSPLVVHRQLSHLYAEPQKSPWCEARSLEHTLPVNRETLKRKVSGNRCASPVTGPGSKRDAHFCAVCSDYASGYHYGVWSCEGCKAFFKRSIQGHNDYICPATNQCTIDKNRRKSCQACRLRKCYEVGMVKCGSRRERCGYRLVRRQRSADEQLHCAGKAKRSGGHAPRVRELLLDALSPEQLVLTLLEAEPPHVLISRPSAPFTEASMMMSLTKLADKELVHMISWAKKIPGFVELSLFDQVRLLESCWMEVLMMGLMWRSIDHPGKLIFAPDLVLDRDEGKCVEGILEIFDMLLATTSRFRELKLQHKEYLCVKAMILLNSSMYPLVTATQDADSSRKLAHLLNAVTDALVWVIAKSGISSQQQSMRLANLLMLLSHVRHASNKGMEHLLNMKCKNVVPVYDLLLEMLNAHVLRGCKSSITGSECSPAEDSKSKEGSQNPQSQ

The assay concerns the target Estrogen receptor beta (Homo sapiens) (UniProt Q92731). Description: OT_ER_ERbERb_1440: Odyssey Thera (OT) 24-hour HEK293T Protein-Complementation Assay for Estrogen Receptor-beta/-beta Homodimer (AID 2283380).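 Note: scored as signal increase over DMSO baseline for both agonists and antagonists.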 Here is the method: OT_ER_ERbERb_1440 is a cell-based assay that uses HEK293T, a human kidney cell line, with measurements taken at 24 hours after chemical dosing in a 384-well plate.OT_ER_ERbERb_1440 is one of one assay component(s) measured or calculated from the OT_ER_ERbERb_1440 assay. It is designed to make measurements of protein fragment complementation, a form of binding reporter, as detected with fluorescence intensity signals by Protein-fragment Complementation technology.Data from the assay component OT_ER_ERbERb_1440 was analyzed into 1 assay endpoint. This assay endpoint, OT_ER_ERbERb_1440, was analyzed in the positive analysis fitting direction relative to DMSO as the negative control and baseline of activity. Using a type of binding reporter, measures of receptor for gain-of-signal activity can be used to understand the binding at the pathway-level as they relate to the gene ESR2. Furthermore, this assay endpoint can be referred to as a primary readout, because the performed assay has only produced 1 assay endpoint. To generalize the intended target to other relatable targets, this assay endpoint is annotated to the nuclear receptor intended target family, where the subfamily is steroidal.
Protein-fragment complementation assay, or PCA, is a method for the identification and quantification of protein-protein interactions. In the PCA, the proteins of interest ("bait" and "prey") are each covalently linked to fragments of a third protein (e.g. DHFR, which acts as a "reporter"). Interaction between the bait and the prey proteins brings the fragments of the reporter protein in close proximity to allow them to form a functional reporter protein whose activity can be measured. The OT ER beta / ER beta assay is a homodimer PCA of the ligand binding domain (LBD; amino acids 310-547) of human ER beta stably expressed in HEK293T cells. […] Cells are fixed in 4 percent formaldehyde and stained with Draq5 (BioStatus) to identify cells prior to signal detection. Fluorescent signal in the basal state of the assay is very low and is primarily punctuate and cytoplasmic. Modulation of this assay is quantified as an increase in mean fluorescence intensity in the nucleus (for agonists) or in the nucleus and cytoplasm (antagonists) relative to vehicle controls, and can be quantified on a high content imaging device or a laser scanning cytometer. The latter instrument is favored for this assay because of the rapid mode of data acquisition, the ability to acquire data from the entire cell population in a well (as opposed to a fraction of the well on the high content devices) and the larger dynamic range typically achieved with this instrument. To assess sensitivity of the ER beta/ER beta LBD assay to ligand, cells were treated with the ER agonist 17- beta-estradiol (E2) in 10-point concentration- response format for 24 hours and monitored response on a laser scanning plate cytometer (Acumen eX3; TTP Lab Tech).
As for `Cc1oc(-c2ccccc2)nc1CCOc1cccc2c1ccn2CCC(=O)O`, the molecule was called inactive. The entry for `CCCCC(CC)COC(=O)CC(C(=O)OCC(CC)CCCC)S(=O)(=O)O` (stereo not given) is “inactive”. `NS(=O)(=O)c1cc2c(cc1Cl)NCNS2(=O)=O`: the molecule was called inactive. Consider `COC(=O)c1ccc(O)cc1`, for which the outcome was inactive. The entry for `CN[C@H]1CC[C@@H](c2ccc(Cl)c(Cl)c2)c2ccc(S(N)(=O)=O)cc21` is “inactive”; for `COCCOC[C@H](CC1(C(=O)NC2CCC(C(=O)O)CC2)CCCC1)C(=O)Oc1ccc2c(c1)CCC2` (stereo not given in full) it is “inactive”. The entry for `CNC(=O)[C@H]1O[C@@H](n2cnc3c(NCc4cc(Cl)ccc4OCc4cc(C)no4)ncnc32)[C@H](O)[C@@H]1N` is “inactive”; for `CCc1c(C(=O)NN2CCCCC2)nn(-c2ccc(Cl)cc2Cl)c1-c1ccc(Br)cc1` it is “inactive”; for `Nc1nc(N)c2nc(CNc3ccc(C(=O)N[C@@H](CCC(=O)O)C(=O)O)cc3)cnc2n1` it is “inactive”.

With `CC(C)(C)c1cc(O)c(C(C)(C)C)cc1O`, the result was inactive.

On to `CC1=C(/C=C/C(C)=C/C=C/C(C)=C/CO)C(C)(C)CCC1`, for which the molecule was called inactive. As to `CCCCCCCCCCCC(=O)OC`, the molecule was classed as inactive.

`O=C(O)CCCCC(=O)O`: the call was inactive. The entry for `Cc1ccc(C)c(C)c1` is “inactive”; for `CCCCCCOCCO` it is “inactive”; for `CC(=O)Oc1ccccc1C(=O)O` it is “inactive”. Regarding `C1CCC(SSC2CCCCC2)CC1`, the result was inactive.

For `CNCc1cc(F)ccc1Oc1ccc(Cl)c(Cl)c1`, the outcome was inactive. As for `Cc1c(C(=O)O)c(O)cc2c1C(=O)c1c(O)c([C@@H]3O[C@H](CO)[C@@H](O)[C@H](O)[C@H]3O)c(O)c(O)c1C2=O`, the molecule was called inactive. The value for `C[C@]12C=CC(=O)C=C1CC[C@@H]1[C@@H]2C(=O)C[C@@]2(C)[C@H]1CC[C@]2(O)C(=O)CO` was “inactive”. As to `CCCCCCCCCCC`, the molecule was classed as inactive.

For `CCOC(=O)CCC(=O)OCC`, the molecule was called inactive.

As for `CC(C)c1ccc(C(=O)N=C(N)N)cc1S(C)(=O)=O`, the molecule was called inactive. As for `Nc1ccccc1N`, the result was inactive. The value for `CCOC(=O)C(C)(C)Oc1ccc(Cl)cc1` was “inactive”. The value for `CC(=O)OCCOCCOCCOC(C)=O` was “inactive”; that for `COc1cc(-c2nc(NC(=O)c3cc4cc(C)cc(C)c4n3CC(=O)O)sc2CCC2CCCCC2)c(OC)cc1Cl` was “inactive”; that for `CCCCOC(=O)CCCCCCCCC(=O)OCCCC` was “inactive”. The value for `O=[N+]([O-])C(CO)(CO)CO` was “inactive”; that for `COc1cc(C=O)ccc1O` was “inactive”; that for `Oc1ccc2c(c1)OC[C@@H](N1CCC(O)(c3ccc(F)cc3)CC1)[C@H]2O` was “inactive”. Regarding `CCCCCCCCCCCCCO`, the molecule was called inactive. The value for `Clc1cc(Cl)c(Cl)cc1Cl` was “inactive”; that for `Cc1ccc(C(C)C)c(O)c1` was “inactive”; that for `CCCCCCC(=O)OCC` was “inactive”.

For `O=C(N[C@@H](Cc1ccccc1)[C@@H](O)C(=O)N1C[C@@H](O)[C@@H](O)C1)c1cc2cc(Cl)ccc2[nH]1`, the call was inactive. As for `C[Si]1(C)O[Si](C)(C)O[Si](C)(C)O[Si](C)(C)O1`, the molecule was called inactive.

Consider `CCCCCC(=O)O`, for which the result was inactive. The value for `Cc1cccc([N+](=O)[O-])c1C` was “inactive”.

As to `Cc1cccc(C)c1O`, the molecule was called inactive.
